Results published in publication PMC4336329 (PLoS ONE, 2015).
The campaign covered roughly 310,000 compounds. About 14,000 (4.5%) showed an effect of 50% or more. Effects have a minus sign here. The entries come from a sample that favours strong results as a whole.

target: human ether-à-go-go-related gene (hERG) potassium channel (human, UniProt Q12809); assay: primary screen, population patch clamp on CHO cells stably expressing hERG; higher = less effect of the substance
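Note: peak tail current of the secondary pulse compared with the same well before compound.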

Sequence of human ether-à-go-go-related gene (hERG) potassium channel (Q12809 whole entry, looked up): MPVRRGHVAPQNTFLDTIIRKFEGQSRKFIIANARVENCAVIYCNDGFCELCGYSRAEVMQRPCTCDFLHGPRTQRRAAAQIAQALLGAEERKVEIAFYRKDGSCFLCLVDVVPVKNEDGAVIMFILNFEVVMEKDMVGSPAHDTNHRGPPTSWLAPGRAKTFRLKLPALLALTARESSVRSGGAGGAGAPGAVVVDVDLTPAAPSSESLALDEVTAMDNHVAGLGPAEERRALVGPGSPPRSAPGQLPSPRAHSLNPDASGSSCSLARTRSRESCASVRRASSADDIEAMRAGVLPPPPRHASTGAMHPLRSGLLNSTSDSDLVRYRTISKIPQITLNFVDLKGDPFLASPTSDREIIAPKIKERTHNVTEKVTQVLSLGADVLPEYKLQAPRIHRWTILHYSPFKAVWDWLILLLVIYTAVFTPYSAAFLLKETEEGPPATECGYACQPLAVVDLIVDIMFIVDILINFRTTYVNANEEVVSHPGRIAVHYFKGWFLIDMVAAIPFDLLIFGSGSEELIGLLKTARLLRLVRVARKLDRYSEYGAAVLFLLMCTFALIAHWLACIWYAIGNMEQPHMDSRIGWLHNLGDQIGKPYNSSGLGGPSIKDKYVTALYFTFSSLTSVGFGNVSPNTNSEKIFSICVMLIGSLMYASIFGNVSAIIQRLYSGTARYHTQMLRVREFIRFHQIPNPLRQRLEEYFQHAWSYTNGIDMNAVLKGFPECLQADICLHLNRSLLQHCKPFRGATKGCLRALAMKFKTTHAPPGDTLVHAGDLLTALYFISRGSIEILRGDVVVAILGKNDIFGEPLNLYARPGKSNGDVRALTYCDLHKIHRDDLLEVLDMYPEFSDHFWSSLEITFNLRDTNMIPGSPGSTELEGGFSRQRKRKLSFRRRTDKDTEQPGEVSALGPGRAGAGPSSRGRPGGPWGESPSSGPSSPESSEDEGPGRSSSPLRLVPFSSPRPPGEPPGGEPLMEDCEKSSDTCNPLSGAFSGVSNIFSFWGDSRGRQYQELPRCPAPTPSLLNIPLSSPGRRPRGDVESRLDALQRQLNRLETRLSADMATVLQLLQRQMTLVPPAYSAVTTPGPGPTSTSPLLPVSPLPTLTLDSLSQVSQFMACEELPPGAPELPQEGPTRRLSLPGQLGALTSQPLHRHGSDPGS

| SMILES | hERG current change (%, negative = inhibition) at 10uM [%] |
| --- | --- |
| C/C(=N/OCc1ccc(Br)cc1)c1ccccn1 | 6.29 |
| Cc1c(CC(=O)O)c(=O)oc2cc(OCc3nn[nH]n3)ccc12 | -0.585 |
| CCOc1ccc(C(=O)CCC(=O)N(CC)CC(=O)NCc2ccc(Cl)cc2)cc1 | -70.3 |
| O=C(NCc1ccncc1)C1CCC(=O)N(CCc2ccc(Cl)cc2)C1 (stereo not shown) | -65.5 |
| COc1ccc(C(=O)CSc2nnc(CN3CCCCC3)n2-c2ccc(F)cc2)cc1 | -57.7 |
| COc1ccccc1N(CC(=O)NCCSc1ccc(Cl)cc1)S(C)(=O)=O | -6.87 |
| CCn1cc(C(=O)O)c(=O)c2cnc(N3CCNCC3)nc21 | -65.4 |
| O=C(c1cc(-c2ccc(Br)cc2)nc2ccccc12)N1CCC1 | -44.4 |
| CCN1CCN(c2cc(C)c3cc(NC(=O)c4ccncc4)ccc3n2)CC1 | -21.4 |
| Cc1cc(C(=O)NC2CCCc3c2cnn3-c2ccc(C(C)(C)C)cc2)n[nH]1 (stereo not shown) | -5.84 |
| CC(=O)Nc1ccc(Oc2ccc(NC(C)=O)c(NC(C)=O)c2)cc1 | 1.5 |
| COc1ccc(CCC(C)N2CCc3ccccc3C2)cc1 (stereo not shown) | -61.7 |
| CC(C)(C#CCN1CCCCC1)OCCOC(c1ccccc1)c1ccccc1.Cl | -21.3 |
| O=C(O)C1CCN(C(=O)Cc2ccccc2)CC1 | 6.27 |
| O=C(c1ccco1)N1CCN(C(=O)C2CCCN(S(=O)(=O)Cc3ccccc3)C2)CC1 (stereo not shown) | -35.4 |
| C/C(=N\N1CCN(Cc2ccccc2)CC1)c1ccco1 | -1.45 |
| CC1C(=O)N2CCCc3cc(NC(=O)COc4ccc(Cl)cc4)cc1c32 (stereo not shown) | -40.2 |
| Cc1ccc(CN2CCN(Cc3cnn(-c4ccc(F)cc4)c3)CC2CCO)o1 (stereo not shown) | -56.1 |
| COc1cccc(NC(=O)CCC2CCN(C(=O)c3cccc(NC(C)=O)c3)CC2)c1 | -28.4 |
| Cc1cccn2c(=O)c3cc(S(=O)(=O)c4ccccc4)c(=N)n(Cc4ccc(F)cc4)c3nc12 | 24.7 |
| Cc1cc2ccccc2c(=O)[nH]1 | 16.5 |
| Cc1nc(S(=O)(=O)Cc2ccccc2Cl)nc2c1CCC2 | 24.1 |
| CCc1nnc(NC(=O)CCS(=O)(=O)c2ccccc2)s1 | 23.8 |

| SMILES | hERG current change (%, negative = inhibition) at 10uM [%] |
| --- | --- |
| Cn1cc(Cl)nc1C(O)c1ccccc1 (stereo not shown) | 7.21 |
| COc1ccccc1NC(=O)c1sc(Cl)nc1C | 2.93 |
| O/N=C/c1cn(-c2ccccc2)nc1-c1cccnc1 | -31.6 |
| COc1ccc(N2CCN(C(=O)COC(=O)CNC(=O)c3cccc(OC(F)F)c3)CC2)cc1 | -43.7 |
| COc1cc(Cl)ccc1NC(=O)COc1ccccc1C(=O)N1CCN(c2ccc(O)cc2)CC1 | -53.9 |
| O=C(/C=C/c1ccccc1)N/C(=C/c1ccccc1)C(=O)Nc1ccccc1O | -27.3 |
| CC(C)Sc1nsc2nc(=O)c(/C=C3\C=Nc4ccccc43)c(N)n12 | 11.7 |
| Cc1cccc(CSc2nnc(CCNC(=O)OC(C)(C)C)o2)c1 | -7.22 |
| COc1cccc(C(=O)N2CCN(Cc3cc(Br)ccc3OC)CC2)c1.O=C(O)C(=O)O | -51.8 |
| NC(=S)N/N=C1\CC(c2ccc3c(c2)OCCCO3)Oc2ccc(F)cc21 (stereo not shown) | 6.23 |
| NC(=O)c1nsc(C(=O)N(c2ccc(F)cc2)C(C(=O)NC2CCCC2)c2ccncc2)c1N (stereo not shown) | -0.193 |
| O=C1CCC(C(=O)OCC(=O)c2c[nH]c3ccccc23)=NN1 | 1.19 |
| Cc1cccc(CS(=O)(=O)Cc2ccc(C(=O)O)o2)c1 | 16.5 |
| O=C(CSc1ccccc1)Nc1cccc(S(=O)(=O)N2CCOCC2)c1 | -25.4 |
| CCOC(=O)N1CCN(C2CC(=O)N(c3ccc(C)cc3)C2=O)CC1 (stereo not shown) | 1.62 |
| O=C(/C=N/O)Nc1ccccc1C(=O)O | -13.7 |
| Cc1ccc(SCCNC(=O)/C=C/c2ccc(Cl)cc2)cc1 | -0.0121 |
| O=C1C=C(NCc2ccco2)CC(c2ccc(Cl)cc2)C1 (stereo not shown) | -61.5 |
| CC(=O)c1ccccc1OCc1ccc(S(=O)(=O)Cc2ccccc2)cc1 | -26.6 |
| O=C(Nc1cccnc1)c1cccc(S(=O)(=O)N2CCOCC2)c1 | 4.06 |
| CCCn1cnc2cc(NCc3cccs3)ccc21 | -10.9 |
| N#Cc1c(N)n(CCNC(=O)c2cccs2)c2nc3ccccc3nc12 | 10.4 |
| CCOc1ccc(CCNc2ccc3nnc(-c4ccccc4)n3n2)cc1OCC | 1.95 |

| SMILES | hERG current change (%, negative = inhibition) at 10uM [%] |
| --- | --- |
| Cc1ccc(C(=O)NCCN(C)C)cc1C | 7.22 |
| O=S(=O)(/N=C(/Nc1ccc(F)cc1F)c1ccccc1)c1ccc(Br)cc1 | 12.3 |
| CCc1nnc2n1N=C(c1ccc([N+](=O)[O-])cc1)CS2 | -65.5 |
| CCn1cc(CN2CCCC(C(=O)Nc3cccc(-c4cc5ccccc5[nH]4)c3)C2)c(C)n1 (stereo not shown) | -14.4 |
| CC(C)CNC(=O)c1cccc(NC(=O)COc2cccc([N+](=O)[O-])c2)c1 | -24.7 |
| COc1ccc(CC(NC(C)=O)C(=O)NC2CCN(S(=O)(=O)c3ccccc3)CC2)c(OC)c1 (stereo not shown) | 20.5 |
| COc1ccc(N2CCN(CC(O)COc3cc(C)ccc3C)CC2)cc1.Cl (stereo not shown) | -33.8 |
| CC(C)C(NC(=O)c1c(F)cccc1F)C(=O)N1CCN(c2ccccc2F)CC1 (stereo not shown) | -1.76 |
| CCN(CC)CCCn1c(=S)[nH]c2cc(C(=O)OC)ccc2c1=O | -33 |
| O=C(C[n+]1cc(Br)cc(Br)c1)c1ccccc1.[Br-] | 8.53 |
| COc1ccc(-n2c(SCC(=O)NCc3cccs3)nnc2-c2ccoc2C)cc1 | -78 |
| O=C(CCc1c[nH]c2ccccc12)N/N=C/c1ccc2c(c1)OCO2 | 6.33 |
| COc1ccc(CN2CCCC(N3CCN(c4cccc(Cl)c4)CC3)C2)cc1OC (stereo not shown) | -54.1 |
| CC1(C)Cc2nc3sc4c(N(CCO)CCO)ncnc4c3cc2CO1 | 3.56 |
| CCOC(=O)C1(CCCc2ccccc2)CCN(Cc2nccn2CC)CC1 | -74 |
| Cc1nnc(NC(=O)c2cccc(F)c2)s1 | 4.08 |
| O=C(Cc1ccsc1)N1CCN(S(=O)(=O)c2cc(C(F)(F)F)cc(C(F)(F)F)c2)CC1 | 1.69 |
| O=C(Nc1nc(-c2ccccc2)cs1)c1ccc2c(=O)n3c(nc2c1)CCCCC3 | -23.8 |
| Fc1ccc2c(c1)C1C=CCC1C(c1cc3c(cc1Br)OCO3)N2 (stereo not shown) | 4.83 |
| CCCC(=O)N1CCN(c2nc3ccccc3s2)CC1 | -24.7 |
| CCOc1ccc(S(=O)(=O)NCCC(=O)N2CCN(c3ncccn3)CC2)cc1 | -8.57 |
| COc1ccc(C(=O)Nc2ccc(N3CCN(C)CC3)cc2)cc1[N+](=O)[O-] | -38.5 |
| Cc1oc2c(C)c3oc(=O)c(CCC(=O)NCCCn4ccnc4)c(C)c3cc2c1C | -35.9 |

| SMILES | hERG current change (%, negative = inhibition) at 10uM [%] |
| --- | --- |
| COc1ccc(-c2noc(CSc3nnc(-c4ccccc4)n3C)n2)cc1 | -32.8 |
| Cc1ccc(C)c(-n2c(SCC(=O)NCC3CCCO3)nnc2-c2ccoc2C)c1 (stereo not shown) | 6.82 |
| CCOC(=O)NC(N(O)c1cccc(Cl)c1)C(Cl)(Cl)Cl (stereo not shown) | -74.2 |
| Cc1nc2ccccc2c(=O)n1Cc1ccc([N+](=O)[O-])cc1 | -74.4 |
| CCOc1ccc(C(=O)N2CCCC2)cc1OC | -14.7 |
| COc1ccc(Cl)cc1N(CC(=O)Nc1ccc2c(c1)OCO2)S(C)(=O)=O | -24 |
| Cc1ccc2c(CC(=O)NCC3(N4CCOCC4)CCCCC3)coc2c1C | -25.5 |
| Cc1n[nH]c(=O)c2c(NC(=O)CSc3nc4ccccc4c(=O)n3CCCO)oc(C)c12 | -21.2 |
| CCCN1CCN(S(=O)(=O)c2ccc(-n3cnnn3)cc2)CC1 | -28 |
| Clc1ccc(-n2cccc2CN2CCc3c([nH]c4ccccc34)C2c2ccccn2)nc1 (stereo not shown) | -77 |
| COc1ccc(CC(=O)OCC(=O)Nc2ccc(OC(F)F)cc2)cc1OC | -19.7 |
| CC(=O)c1c(N2CCN(c3ccccc3)CC2)nc(=S)n(-c2ccccc2)c1C | -20.1 |
| COc1cccc(C2=CC(c3ccc(C)cc3)n3ncnc3N2)c1 (stereo not shown) | -52.4 |
| NC(=S)Nc1ccc(C(F)(F)F)cc1Cl | 0.127 |
| O=C(CCS(=O)CCC(=O)NCc1ccccc1)NCc1ccccc1 | 17.7 |
| Cc1ccc(S(=O)(=O)N2CCN(S(=O)(=O)N3CCOCC3)CC2)cc1 | 13.4 |
| O=C(O)/C=C/C(=O)Nc1ccc(Cl)cc1C(=O)c1ccccc1 | -7.6 |
| CC(=NCCCn1ccnc1)C1=C(O)c2ccccc2C1=O | -68 |
| Cn1c(SCC(=O)N2CCCc3ccccc32)nc2cccnc21 | 9.85 |
| COc1ccc(N2C(=O)C3CCCN3C2c2cc(OC)c(OC)cc2OC)cc1 (stereo not shown) | -4.23 |
| O=C(Nc1ccc(Cl)cc1C(=O)N1CCCC1)c1cccc([N+](=O)[O-])c1 | -12 |
| COc1ccc2[nH]c(=O)c(CN(Cc3cccs3)C(=S)Nc3ccccc3)cc2c1 | 16.7 |
